The whole screen tested about 360,000 compounds, of which about 17,000 (4.7%) were called active. Not shown: some 5% with an inconclusive outcome. No stated cut-off is given here; in the data, active means activity change below about -50%; inconclusive means mostly about -30% to -49%; inactive means weaker than that. This excerpt belongs to a sample that is enriched for actives.
On the % scale 0 is the no-effect control and ±100 the full control effect.

This assay can be described thus: qHTS for Inhibitors of Inflammasome Signaling: IL-1-beta AlphaLISA Primary Screen. The note with it: THP-1 LPS/ATP IL-1B secretion, 16 h, at 57.5 µM, active compounds read low. The method in brief: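 Secreted IL-1B measured by AlphaLISA bead assay after 16 h compound exposure of THP-1 cells; compounds (final up to 57.5 uM) added 1 h before LPS (250 ng/mL) and ATP (1.25 mM) stimulation; lower signal means less secretion.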
On to `O=C(C1CC(=O)N(C2CCCC2)C1)N1CCC2(CC1)OCCO2` (stereo not given), for which the activity change is 13.5% (inactive).

In the case of `COc1ccccc1NC(=O)N1C[C@@H]2C[C@@H](C1)c1cccc(=O)n1C2`, the activity change was 1.98% (inactive).

On to `CC1CCC(N(C)C2CCN(C)CC2)CC1` (stereo not given), for which the activity change is 0% (inactive).

Regarding `O=C(c1cc2nc(-c3ccccc3)cc(-c3ccccc3)n2n1)N1CCC2(CC1)OCCO2`, the activity change is -87.9% (active).

For the compound `COC1C(O)C(C)OC(OC2CCC3(C=O)C(CCC4C3CCC3(C)C(C5=CC(=O)OC5)CCC43O)C2)C1O` (stereo not given), the activity change is -68% (active).

As for `O=C(NC1CCCCC1)N1Cc2cc(N3CCCCC3)ccc2-n2nncc2C1`, the activity change is -7.47% (inactive).

`C[C@@]1([C@@H](NP(=O)(c2ccccc2)c2ccccc2)c2ccccc2)C[C@H]1CCO`: the activity change is -4.2% (inactive).

`CC(=O)NCC1=C(c2ccc3ccccc3c2)C[C@@H]2CC[C@H]1N2Cc1ccco1`: the activity change is -3.75% (inactive).

As for `O=C(c1ccccc1[N+](=O)[O-])N1CCC2(CC1)OCCO2`, the activity change is -4.53% (inactive).

Turning to `O=C(c1cc(-c2ccncc2)nc2ccccc12)N1CCC2(CC1)OCCO2`, the activity change is 0% (inactive).

For `C[C@H]1CN([C@@H](C)CO)C(=O)CCCn2nncc2CO[C@H]1CN(C)C(=O)Oc1ccccc1`, the activity change was 16.8% (inactive).

For the compound `CC(C)c1ccc(OCC(=O)N2CCN(C)CC2)c(Br)c1`, the activity change is 9.25% (inactive).

Turning to `Cc1cc(-c2ccc(N)c(C)c2)ccc1N`, the activity change is -12.1% (inactive).

As for `COc1ccc(C2C=C(C)Oc3c2c(=O)oc2ccccc32)cc1OC` (stereo not given), the activity change is 7.28% (inactive).

Consider `O=c1c2ccccc2nc(CBr)n1-c1ccc(Cl)cc1`, for which the activity change was -7.74% (inactive).

Take `C[C@H]1CN([C@@H](C)CO)C(=O)CCCn2nncc2CO[C@H]1CN(C)C(=O)Oc1cccc2ccccc12`: the activity change was 24.1% (inactive).

For the compound `CNC(=O)N(C)c1nnc(C(C)(C)C)s1`, the activity change is 17.7% (inactive).

For the compound `Cc1cc(C)c2c(c1)NP(=S)(c1ccccc1)N2` (stereo not given), the activity change is -11.4% (inactive).

In the case of `Clc1ccc2nc3c(c(-c4ccccc4)c2c1)CNCC3`, the activity change was -57% (active).

On to `O=C(CN1CCCCC1)Nc1ccc(Br)cc1C(=O)c1ccccc1Cl`, for which the activity change was -8.15% (inactive).

Take `CCOC(=O)[C@]12Cc3cc(OC)ccc3[C@H]1N(C(C)C)C(=O)c1ccccc12`: the activity change was -125% (active).

Turning to `CN(C)CC1Oc2ccccc2OC1(O)c1ccccc1` (stereo not given), the activity change is -101% (active).

Consider `O=C1C2CCN(CC2)C1(CO)CO`, for which the activity change was -9.66% (inactive).

Consider `c1cncc(CNC2=NCCC2)c1`, for which the activity change was 34.2% (inactive).

For the compound `CC1CC=CCC12C(=O)NC(=S)NC2=O` (stereo not given), the activity change is 5.3% (inactive).

Take `C[C@]12CC[C@H](O)C[C@H]1CC[C@@H]1C2CC[C@]2(C)[C@@H](C3=CC(=O)OC3)[C@@H](O)C[C@]12O` (stereo not given in full): the activity change is -21.6% (inactive).

In the case of `CSCCC(c1nnnn1C(C)(C)C)N1CCC(n2c(=O)[nH]c3ccccc32)CC1` (stereo not given), the activity change was -2.99% (inactive).

On to `CN1CCN(/N=C/c2c[nH]c3ccccc23)CC1`, for which the activity change is 7.92% (inactive).

For the compound `CC(=O)OC1C2(CC3N4C(=O)C5(CO)SSC4(CC31O)C(=O)N5C)OC(C)C(C)(C)C2=O` (stereo not given), the activity change was -104% (active).

Take `C[C@]12CCC3C(CC[C@H]4[C@H](O)[C@H](O)CC[C@]34C)C1CC[C@@H]2O` (stereo not given in full): the activity change was 38.5% (inactive).

In the case of `O=c1[nH]c2ccccc2n1C1CCN(C(c2ccccc2)c2nnnn2Cc2ccccc2)CC1` (stereo not given), the activity change was -56.7% (active).

For the compound `CC(c1ccccc1)(c1ccccc1)c1ccncc1`, the activity change is -63.6% (active).

In the case of `CC(Cc1ccccc1)NCCC(c1ccccc1)c1ccccc1` (stereo not given), the activity change is -64.4% (active).

Take `CC1(C)Cc2c(C#N)c(N3CCNCC3)nc(-c3ccco3)c2CS1`: the activity change is -50.4% (active).

Regarding `CC(Cc1ccccc1)NC=O` (stereo not given), the activity change was 16% (inactive).

For `Nc1ccc(Cc2ccc(N)c(Cl)c2)cc1Cl`, the activity change is -24.6% (inactive).

For `O=C(COC(=O)c1ccccc1)Nc1ccc(Cl)cc1C(=O)c1ccccc1`, the activity change is 15.9% (inactive).

For `O=C(CCN1CCCCC1)NCC(=O)Nc1ccc(Br)cc1C(=O)c1ccccc1`, the activity change was -10.3% (inactive).

Turning to `c1cc2c(c(NC3=NCCCS3)c1)CCCC2`, the activity change is -2.25% (inactive).

Turning to `Cc1cc(C=C2C(=O)NC(=O)NC2=O)c(C)n1-c1ccncc1`, the activity change is -12.3% (inactive).

Regarding `CN(C)c1ccc(/C=C2\CC3C4CC=C5CC(O)CCC5(C)C4CCC3(C)C2=O)cc1` (stereo not given), the activity change is 0.523% (inactive).

For `COC(=O)C1=C(c2ccc(F)cc2OCc2ccccc2)C[C@@H]2CC[C@H]1N2C(=O)NCc1ccc(C(C)(C)C)cc1`, the activity change is -29.4% (inactive).

For the compound `CCC(=O)c1ccc(OCC(=O)N2CCN(CC(=O)Nc3ccc(C)cc3)CC2)cc1`, the activity change is 14.3% (inactive).

In the case of `O=C1/C(=C\c2ccc3c(c2)OCO3)N2CCC1CC2`, the activity change is -14.8% (inactive).

Consider `COc1cccc(C(c2nnnn2-c2ccc3c(c2)OCCO3)N2CCC3(CC2)C(=O)NCN3c2ccccc2)c1OC` (stereo not given), for which the activity change is -6.07% (inactive).

On to `c1ccc(N2Cc3ccccc3-n3nncc3C2)nc1`, for which the activity change is 12.3% (inactive).

For `Clc1cccc(Cl)c1Cl`, the activity change was -12.8% (inactive).

On to `NCCc1ccc(S(=O)(=O)F)cc1`, for which the activity change is 13% (inactive).

In the case of `CC1=C(C(=O)Nc2ccccc2)SCCO1`, the activity change is 19.6% (inactive).

In the case of `COC(=O)C1=C(c2ccc(F)cc2OCc2ccccc2)C[C@@H]2CC[C@H]1N2C(=O)NCc1ccc(OC)c(OC)c1`, the activity change was -5.32% (inactive).

(Values after PubChem BioAssay AID743279 (National Center for Advancing Translational Sciences (NCATS), 2014).)
